# Laboratory results reported in PubChem BioAssay (NCI).
# This is part of a sample that, as a whole, favours compounds with a hit. Of some 79,000 tested, about 15% had one in any assay. A number with no mark means an inactive call. Calls of active or inactive are those of the source. No stated cut-off is given here; in the data, active means growth inhibition above about 70%; inactive means the rest. Where a SMILES comes first, the peptide text is derived from it. Bridges are numbered along the chain shown (N, C = ends). The star is where a group is joined. Cbz = O=C(OCc1ccccc1)*; OBn = c1ccc(CO*)cc1
# Experiment: NCI Yeast Anticancer Drug Screen. Data for the sgs1 mgt1 strain (AID 161);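 further: 0% = growth of cultures given vehicle only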
# Details: S. cerevisiae sgs1 mgt1 strain, at 50.0 µM, stronger effect = higher value
# Outline: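 Test agents were incubated with a DNA-repair-mutant yeast strain. Growth was then read and compared against vehicle-treated controls.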
row,Structure (SMILES),growth inhibition
1,CSc1nc(NC2OC(CO)C(O)C(O)C2O)cc(=O)[nH]1 (stereo not given),2.85%
2,O=c1nc(N2CCSCC2)ccn1C1OC(CO)C(O)C1O (stereo not given),-8.45%
3,Oc1ccc(Br)cc1C(c1ccc2c(c1)OCO2)N1CCOCC1 (stereo not given),-7.8%
4,CC(C)C(O)C(=O)C(O)C(C)C (stereo not given),4.5%
5,N#CC(/C(=N\NC(N)=S)C(=O)NC1C2CC3CC(C2)CC1C3)c1ccc(Cl)cc1 (stereo not given),19.8%
6,CC(=O)N=C1CSc2ccccc2N1C,-7.9%
7,CCOCCOC(=O)OCCOCC,22.4%
8,Cc1ccc(-c2cnc3c(n2)c(=O)[nH]c(=O)n3C)cc1,20.5%
9,NC(=O)N/N=C1\CC2CCC1C2Cl (stereo not given),-5%
10,C/[N+]([O-])=N/COC1OC(COC2OCC(O)C(O)C2O)C(O)C(O)C1O (stereo not given),25.6%
11,C#CCN(C(=O)C(F)(F)F)C(/C=C\C(=O)OC)(C(=O)OCC)C(=O)OCC,-0.45%
12,Cc1ncc(N)nc1C,-26.5%
13,CCCCc1c2c(nn1C(C)=O)C(=O)C=C(Nc1ccccc1)C2=O,19.7%
14,O=[N+]([O-])c1ccc(S(=O)(=O)Nc2ccccc2-c2ccccc2)cc1,99.3% (active)
15,Oc1ccccc1C=NCCCN=Cc1ccccc1O,36.5%
16,COc1ccc(OC)c2c3c([nH]c12)C(=O)Nc1nc(N)nc(N)c1C3,30.4%
17,CCc1cc(C(C)(C)C)c(O)c(C(C)(C)C)c1,6.25%
18,CN(C)CCC(c1ccccc1)c1ccccc1,13.7%
19,O=CC(=O)c1cccc([N+](=O)[O-])c1,-3.6%
20,c1ccc(CNCCCNCCCCNCCCNCc2ccccc2)cc1,9.4%

row,Structure (SMILES),growth inhibition
1,CN(C=O)C1CCC2C3CC=C4CC(OC=O)CCC4(C)C3CCC21C (stereo not given),3.85%
2,C[N+](C)(C)CC(=O)N/N=C(\C(=O)Nc1ccc(Cl)cc1)C1C(=O)N(c2ccccc2)N=C1N (stereo not given),-14.8%
3,COC(OC)c1cccnc1C,-25.1%
4,COc1ccc(NCc2cnc3nc(N)nc(N)c3c2C)cc1,16.6%
5,Cc1cc2ccccc2c[n+]1CC(=O)c1ccc([N+](=O)[O-])cc1,62%
6,COc1cc(OC)c2c(c1)OC(c1ccccc1)CC2=O (stereo not given),-18.2%
7,COC(=O)C1CCC(=O)NCCCCC(NC(=O)C(CC(=O)OCc2ccccc2)NC(=O)OCc2ccccc2)C(=O)N1 (stereo not drawn) (Cbz-Asp(OBn)-Lys-Glu-OMe; lactam 2-3; configuration not given here),23.3%
8,NC1=NN(c2c(Cl)cc(Cl)cc2Cl)C(=O)C1,17.6%
9,COC(=O)/C=C(C)/C=C/C1OC(C)OCC1O (stereo not given),-3.65%
10,CC12CC3CC(C1)CC(NCCO)(C3)C2,-14.3%
11,CCOC(=O)c1ccc(/C(C)=N/NC(N)=S)cc1,21%
12,CC(=O)Oc1ccccc1C(=O)OC(=O)c1ccccc1OC(C)=O,-1.7%
13,CCOc1c(OC)ccc(C(C)=O)c1O,-22.1%
14,O=C(CCn1ccnc1[N+](=O)[O-])NCCCn1ccnc1[N+](=O)[O-],-42.4%
15,O=C(Cl)N(C1CCCCC1)C1CCCCC1,-1.5%
16,CC(C)CC1=C(N(C)C)C(=O)C=C(N(C)C)C1=O,10.2%
17,N#CC(C(=O)O)=C1CCCCCC1,3.7%
18,CC(=O)N(C)N=Nc1ccc(Cl)cc1,2.05%
19,NC(=O)c1ccc[n+](CCCCCCCCCCC(=O)[O-])c1,0.8%
20,C=CCCC(=O)CC(=O)OCC,-10.7%

# Experiment: NCI Yeast Anticancer Drug Screen. Data for the cln2 rad14 strain (AID 165);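 further: 0% = growth equal to vehicle treated cultures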
# Details: S. cerevisiae cln2 rad14 strain, at 50.0 µM, stronger effect = higher value
# Outline: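 Test compounds were added to cln2 rad14 yeast cultures; inhibition of growth was then determined by comparison with vehicle treatment.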
row,Structure (SMILES),growth inhibition
1,CSc1nc(NC2OC(CO)C(O)C(O)C2O)cc(=O)[nH]1 (stereo not given),-9.8%
2,O=c1nc(N2CCSCC2)ccn1C1OC(CO)C(O)C1O (stereo not given),-5.75%
3,Oc1ccc(Br)cc1C(c1ccc2c(c1)OCO2)N1CCOCC1 (stereo not given),14.4%
4,CC(C)C(O)C(=O)C(O)C(C)C (stereo not given),15.7%
5,N#CC(/C(=N\NC(N)=S)C(=O)NC1C2CC3CC(C2)CC1C3)c1ccc(Cl)cc1 (stereo not given),10.1%
6,CC(=O)N=C1CSc2ccccc2N1C,-40.4%
7,CCOCCOC(=O)OCCOCC,-4.3%
8,Cc1ccc(-c2cnc3c(n2)c(=O)[nH]c(=O)n3C)cc1,13.8%
9,NC(=O)N/N=C1\CC2CCC1C2Cl (stereo not given),-0.45%
10,C/[N+]([O-])=N/COC1OC(COC2OCC(O)C(O)C2O)C(O)C(O)C1O (stereo not given),13.8%
11,C#CCN(C(=O)C(F)(F)F)C(/C=C\C(=O)OC)(C(=O)OCC)C(=O)OCC,-4.5%
12,Cc1ncc(N)nc1C,-35.5%
13,CCCCc1c2c(nn1C(C)=O)C(=O)C=C(Nc1ccccc1)C2=O,-7.65%
14,O=[N+]([O-])c1ccc(S(=O)(=O)Nc2ccccc2-c2ccccc2)cc1,98.2% (active)
15,Oc1ccccc1C=NCCCN=Cc1ccccc1O,15.5%
16,COc1ccc(OC)c2c3c([nH]c12)C(=O)Nc1nc(N)nc(N)c1C3,21.8%
17,CCc1cc(C(C)(C)C)c(O)c(C(C)(C)C)c1,25.2%
18,CN(C)CCC(c1ccccc1)c1ccccc1,-13.6%
19,O=CC(=O)c1cccc([N+](=O)[O-])c1,11.4%
20,c1ccc(CNCCCNCCCCNCCCNCc2ccccc2)cc1,-10.3%

row,Structure (SMILES),growth inhibition
1,CN(C=O)C1CCC2C3CC=C4CC(OC=O)CCC4(C)C3CCC21C (stereo not given),5.95%
2,C[N+](C)(C)CC(=O)N/N=C(\C(=O)Nc1ccc(Cl)cc1)C1C(=O)N(c2ccccc2)N=C1N (stereo not given),-13.8%
3,COC(OC)c1cccnc1C,6.65%
4,COc1ccc(NCc2cnc3nc(N)nc(N)c3c2C)cc1,16.5%
5,Cc1cc2ccccc2c[n+]1CC(=O)c1ccc([N+](=O)[O-])cc1,-1.85%
6,COc1cc(OC)c2c(c1)OC(c1ccccc1)CC2=O (stereo not given),2.25%
7,COC(=O)C1CCC(=O)NCCCCC(NC(=O)C(CC(=O)OCc2ccccc2)NC(=O)OCc2ccccc2)C(=O)N1 (stereo not drawn) (Cbz-Asp(OBn)-Lys-Glu-OMe; lactam 2-3; configuration not given here),11.8%
8,NC1=NN(c2c(Cl)cc(Cl)cc2Cl)C(=O)C1,33.3%
9,COC(=O)/C=C(C)/C=C/C1OC(C)OCC1O (stereo not given),-8.55%
10,CC12CC3CC(C1)CC(NCCO)(C3)C2,-83.7%
11,CCOC(=O)c1ccc(/C(C)=N/NC(N)=S)cc1,15.4%
12,CC(=O)Oc1ccccc1C(=O)OC(=O)c1ccccc1OC(C)=O,-9.85%
13,CCOc1c(OC)ccc(C(C)=O)c1O,-2.35%
14,O=C(CCn1ccnc1[N+](=O)[O-])NCCCn1ccnc1[N+](=O)[O-],-1%
15,O=C(Cl)N(C1CCCCC1)C1CCCCC1,-10.9%
16,CC(C)CC1=C(N(C)C)C(=O)C=C(N(C)C)C1=O,-5.65%
17,N#CC(C(=O)O)=C1CCCCCC1,-1.8%
18,CC(=O)N(C)N=Nc1ccc(Cl)cc1,-17.6%
19,NC(=O)c1ccc[n+](CCCCCCCCCCC(=O)[O-])c1,-15%
20,C=CCCC(=O)CC(=O)OCC,10.3%
